We go through 15 compounds from PubChem BioAssay.

For part of these data: Entries with a potency or affinity are not part of this list. Calls of active or inactive are those of the source.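 How the source made its calls, unless noted: active means fitted half-maximal concentration within the tested dose range, moderate curve steepness, a statistically real signal drop, and little compound fluorescence or tag-binding interference; inactive means the rest.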

For test [1], the target named is Cell division control protein 42 homolog (Homo sapiens) (UniProt P60953). Description: inhibition of fluorescent GTP binding to constitutively active Cdc42 – biochemical, multiplex bead flow cytometry, Bodipy-FL-GTP, dose response (AID 1333).
For test [2] the target is unchanged. The test can be described thus: inhibition of fluorescent GTP binding to wildtype Cdc42 – biochemical, multiplex bead flow cytometry, Bodipy-FL-GTP, dose response (AID 1334;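 active means fitted half-maximal concentration within the tested range, moderate curve steepness, significant signal drop, and little compound fluorescence or bead-linkage interference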). Particulars: bead-based flow cytometry, Bodipy-FL-GTP binding to GST-Cdc42; at 100 µM (top of the series) unless noted. Background: A flow cytometer gives signals particle by particle.
In test [3] the target is GTPase HRas (Homo sapiens) (UniProt P01112). Description: Ras wt fluorescent GTP loading blockade – biochemical, wildtype, multiplex bead flow cytometry, dose response (AID 1335;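 active means fitted half-maximal concentration within 10 nM to 100 µM, steepness 0.5 to 2, significant signal drop, low assay interference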). The following applies: bead-based flow cytometry, Bodipy-GTP binding to GST-Ras; at 100 µM (top of the series) unless noted.
The test system of test [4] is Ras-related protein Rab-7a (dog), GTP binding. Description: blockers of fluorescent GTP binding to Rab7 – biochemical, wildtype, multiplex bead flow cytometry, dose response (AID 1336; call rule not given here).
Test [5] addresses Ras-related C3 botulinum toxin substrate 1 (Homo sapiens) (UniProt P63000). Description: inhibition of wildtype Rac1 nucleotide loading – biochemical, multiplex bead flow cytometry, dose response (AID 1340;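 active means dose curve with midpoint inside tested range, moderate steepness, plateau gap beyond fit error, low compound glow and bead-link interference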). The following applies: GST-Rac1 beads, Bodipy-FL-GTP binding; at 100 µM (top of the series) unless noted.
Test [6] concerns the target GTPase HRas (Homo sapiens) (UniProt P01112). The test can be described thus: blockade of GTP loading onto mutant Ras – biochemical, activated mutant, multiplex bead flow cytometry, dose response (AID 1341;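 active means dose-response curve with midpoint inside the tested range, moderate steepness, significant amplitude and little compound fluorescence or bead-attachment interference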;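 further: GST-tagged constitutively activated Ras mutant immobilized on beads and multiplexed with other GTPases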).

Sequence of Cell division control protein 42 homolog (Homo sapiens) (P60953 whole entry, looked up): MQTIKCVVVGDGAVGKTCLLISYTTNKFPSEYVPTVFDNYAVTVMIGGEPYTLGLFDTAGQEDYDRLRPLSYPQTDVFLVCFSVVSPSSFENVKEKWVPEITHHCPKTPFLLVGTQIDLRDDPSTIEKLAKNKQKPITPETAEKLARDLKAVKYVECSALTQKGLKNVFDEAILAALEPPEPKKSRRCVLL
Sequence of GTPase HRas (Homo sapiens) (P01112 whole entry, looked up): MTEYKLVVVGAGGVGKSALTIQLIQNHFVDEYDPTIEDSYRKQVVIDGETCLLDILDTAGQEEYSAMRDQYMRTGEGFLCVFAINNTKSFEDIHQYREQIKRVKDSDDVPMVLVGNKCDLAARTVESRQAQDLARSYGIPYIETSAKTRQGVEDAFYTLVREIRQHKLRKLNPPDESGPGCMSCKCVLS

In the case of `Cc1nn2c(N)csc2nc1=O`, the result in test [1], in test [4] and in test [6] was inactive. For the same compound, the fluorescence, percent of control (lower = inhibition) in test [2] came to 56.9%. The GTP binding, percent of control in test [3] was determined as 67.8%. The compound further had a GTP binding signal, raw median fluorescence (lower = inhibition) (MCF (arbitrary fluorescence units)) in test [5] of 94.3.

As to `Nc1[nH]n2c(=O)c3c(nc2c1N=Nc1ccccc1)CCCC3`, the result in test [1], in test [4] and in test [6] was inactive. The fluorescence, percent of control (lower = inhibition) in test [2] is 31%. In test [3], the GTP binding, percent of control came to 41.6%. This compound also registered a GTP binding signal, raw median fluorescence (lower = inhibition) (MCF (arbitrary fluorescence units)) in test [5] of 109.

For the compound `COc1ccc(-n2cc(-c3ccccc3)c3c(=O)[nH]cnc32)cc1`, the call in test [1], in test [4] and in test [6] was inactive. For the same compound, the fluorescence, percent of control (lower = inhibition) in test [2] is 39.1%. In test [3], this compound had a GTP binding, percent of control of 84.4%. In addition, the GTP binding signal, raw median fluorescence (lower = inhibition) (MCF (arbitrary fluorescence units)) in test [5] is 327.

Turning to `S=c1[nH]nc(-c2ccco2)n1-c1ccccc1Cl`, the compound was classed as inactive in test [1], in test [4] and in test [6]. Moreover, the fluorescence, percent of control (lower = inhibition) in test [2] was 26.1%. In test [3], this compound yielded a GTP binding, percent of control of 60.5%. This compound also returned a GTP binding signal, raw median fluorescence (lower = inhibition) (MCF (arbitrary fluorescence units)) in test [5] of 231.

In the case of `N#Cc1c(Nc2ccccc2)c(/C=N/N=C/c2ccccc2)c[nH]c1=O`, the result in test [1], in test [4] and in test [6] was inactive. The fluorescence, percent of control (lower = inhibition) in test [2] amounted to 35.5%. In test [3], this compound registered a GTP binding, percent of control of 81.7%. The GTP binding signal, raw median fluorescence (lower = inhibition) (MCF (arbitrary fluorescence units)) in test [5] turned out to be 211.

With `CCOC(=O)c1cnc2c(C#N)cnn2c1N`, the result in test [1], in test [4] and in test [6] was inactive. Besides, in test [2], the fluorescence, percent of control (lower = inhibition) stood at 33.6%. Besides, the GTP binding, percent of control in test [3] amounted to 72.1%. In test [5], this compound yielded a GTP binding signal, raw median fluorescence (lower = inhibition) (MCF (arbitrary fluorescence units)) of 167.

For the compound `O=C(O)c1ccc(CNCc2cccc(Br)c2)s1`, the result in test [1], in test [4] and in test [6] was inactive. In test [2], the fluorescence, percent of control (lower = inhibition) came to 62.4%. This compound also had a GTP binding, percent of control in test [3] of 89.5%. The compound also returned a GTP binding signal, raw median fluorescence (lower = inhibition) (MCF (arbitrary fluorescence units)) in test [5] of 33.7.

As for `O=C(Nc1cc(S(=O)(=O)Nc2ccccc2Cl)ccc1O)c1sc2cc(Cl)ccc2c1Cl`, the compound was classed as inactive in test [1], in test [4] and in test [6]. The fluorescence, percent of control (lower = inhibition) in test [2] worked out at 35.5%. The GTP binding, percent of control in test [3] was 81.2%. For the same compound, the GTP binding signal, raw median fluorescence (lower = inhibition) (MCF (arbitrary fluorescence units)) in test [5] was found to be 248.

Turning to `Cc1c(C=O)c2ccccn2c1C(=O)c1cccc([N+](=O)[O-])c1`, the compound was called inactive in test [1], in test [4] and in test [6]. For the same compound, in test [2], the fluorescence, percent of control (lower = inhibition) was 31.4%. Also, in test [3], the GTP binding, percent of control was 76.8%. In test [5], this compound came in with a GTP binding signal, raw median fluorescence (lower = inhibition) (MCF (arbitrary fluorescence units)) of 242.

As for `Cc1cccc(OCCn2c(SCCC(=O)O)nc3ccccc32)c1`, the compound was called inactive in test [1], in test [4] and in test [6]. Besides, the fluorescence, percent of control (lower = inhibition) in test [2] was 58%. Moreover, the GTP binding, percent of control in test [3] is 85.4%. In test [5], this compound displayed a GTP binding signal, raw median fluorescence (lower = inhibition) (MCF (arbitrary fluorescence units)) of 28.9.

`C=CCc1ccccc1OCc1cccc(C(=O)O)c1`: the result in test [1], in test [4] and in test [6] was inactive. Also, the fluorescence, percent of control (lower = inhibition) in test [2] stood at 78.7%. In test [3], this compound came in with a GTP binding, percent of control of 99.3%. The compound also yielded a GTP binding signal, raw median fluorescence (lower = inhibition) (MCF (arbitrary fluorescence units)) in test [5] of 56.1.

Consider `Cc1ccc(CSCc2ccc(C(=O)O)o2)cc1`, for which the outcome in test [1], in test [4] and in test [6] was inactive. In addition, the fluorescence, percent of control (lower = inhibition) in test [2] came out at 50.3%. Also, the GTP binding, percent of control in test [3] came out at 74.2%. The same compound returned a GTP binding signal, raw median fluorescence (lower = inhibition) (MCF (arbitrary fluorescence units)) in test [5] of 28.2.

With `O=C(O)C1CCCN1C(=O)OCc1ccccc1` (stereo not given), the result in test [1], in test [4] and in test [6] was inactive. Further, in test [2], the fluorescence, percent of control (lower = inhibition) was determined as 108%. This compound also returned a GTP binding, percent of control in test [3] of 188%. In test [5], this compound gave a GTP binding signal, raw median fluorescence (lower = inhibition) (MCF (arbitrary fluorescence units)) of 235.

As for `NOC(=O)c1cccnc1SCCc1ccccc1`, the result in test [1], in test [4] and in test [6] was inactive. In test [2], the fluorescence, percent of control (lower = inhibition) was determined as 45.9%. Besides, in test [3], the GTP binding, percent of control stood at 125%. The GTP binding signal, raw median fluorescence (lower = inhibition) (MCF (arbitrary fluorescence units)) in test [5] came to 63.

With `Cc1cc(Cl)ccc1OCC(=O)OCC(=O)Nc1ccc(F)c([N+](=O)[O-])c1`, the compound was classed as inactive in test [1], in test [4] and in test [6]. In addition, in test [2], the fluorescence, percent of control (lower = inhibition) turned out to be 53%. Moreover, the GTP binding, percent of control in test [3] is 70.9%. In addition, the GTP binding signal, raw median fluorescence (lower = inhibition) (MCF (arbitrary fluorescence units)) in test [5] turned out to be 0.
